The supplement of paper PMC10849652
About 7,900 targets were measured; listed, in parts, are those with a hit and a random draw of the rest. About 0.6% of all pairs of compound and target were hits. Values without a mark were called inactive.

Columns and labels:
Assay in all cases: log2 fold change, soluble protein after heating vs DMSO (PISA); higher = thermal stabilisation; K562 cells, 10 uM, 30 min; active = over 0.2 and 3.5 SD of the protein, either way, in both replicates (recomputed)
[1] = compound: COC1=CC=C(C=C1)CN2C=CC3=C2C=C(C=C3)C(=O)NO
Method in brief: (§1)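 K562 cells at 2×10^6 cells/mL were treated for 30 min with 10 μM compound, and aliquots were heated for 3 min over 48°C-58°C before pooling. Extraction used PBS with 0.5% NP-40 at 4°C, and soluble protein was the supernatant after 21,000xg for 90 min, measured by TMTpro 16plex LC-MS/MS with channel sums equalised. Thermal stability values, relative to control samples and from duplicates, are log2 fold changes.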

filanesib = compound: CON(C)C(=O)N1N=C(c2cc(F)ccc2F)S[C@@]1(CCCN)c1ccccc1 [filanesib]
Method in brief: as §1

zotarolimus = compound: CO[C@H]1C[C@@H]2CC[C@@H](C)[C@@](O)(O2)C(=O)C(=O)N2CCCC[C@H]2C(=O)O[C@H]([C@H](C)C[C@@H]2CC[C@H](n3cnnn3)[C@H](OC)C2)CC(=O)[C@H](C)/C=C(\C)[C@@H](O)[C@@H](OC)C(=O)[C@H](C)C[C@H](C)/C=C/C=C/C=C/1C [zotarolimus]
Method in brief: as §1

idasanutlin = compound: COc1cc(C(=O)O)ccc1NC(=O)[C@@H]1N[C@@H](CC(C)(C)C)[C@](C#N)(c2ccc(Cl)cc2F)[C@H]1c1cccc(Cl)c1F [idasanutlin]
Method in brief: as §1

alisertib = compound: COc1cc(Nc2ncc3c(n2)-c2ccc(Cl)cc2C(c2c(F)cccc2OC)=NC3)ccc1C(=O)O [alisertib]
Method in brief: as §1

[2] = compound: COc1cc2nc(-c3cc(F)ccc3O)nc(N[C@@H]3CNC[C@H]3C(C)(C)O)c2cc1OC
Method in brief: as §1

gefitinib = compound: COc1cc2ncnc(Nc3ccc(F)c(Cl)c3)c2cc1OCCCN1CCOCC1 [gefitinib]
Method in brief: as §1

[3] = compound: COc1cccc2cc(-c3nc([C@H]4CC[C@H](C(=O)O)CC4)n4ncnc(N)c34)[nH]c12
Method in brief: as §1

lapatinib = compound: CS(=O)(=O)CCNCc1ccc(-c2ccc3ncnc(Nc4ccc(OCc5cccc(F)c5)c(Cl)c4)c3c2)o1 [lapatinib]
Method in brief: as §1

pictilisib = compound: CS(=O)(=O)N1CCN(Cc2cc3nc(-c4cccc5[nH]ncc45)nc(N4CCOCC4)c3s2)CC1 [pictilisib]
Method in brief: as §1

[4] = compound: CS(=O)(=O)c1ccc(-c2cnc(N)c(C(=O)Nc3ccccc3)n2)cc1
Method in brief: as §1

crizotinib = compound: C[C@@H](Oc1cc(-c2cnn(C3CCNCC3)c2)cnc1N)c1c(Cl)ccc(F)c1Cl [crizotinib]
Method in brief: as §1

[5] = compound: C[C@@H]1COCCN1C2=NC(=NC(=C2)C3(CC3)S(=O)(=O)C)C4=C5C=CNC5=CC=C4
Method in brief: as §1

[6] = compound: C[C@H](C1=CC=C(C=C1)C(=O)NC2=C3C=CNC3=NC=C2)N
Method in brief: as §1

duvelisib = compound: C[C@H](Nc1ncnc2nc[nH]c12)c1cc2cccc(Cl)c2c(=O)n1-c1ccccc1 [duvelisib]
Method in brief: as §1

gandotinib = compound: Cc1cc(Nc2cc(CN3CCOCC3)c3nc(C)c(Cc4ccc(Cl)cc4F)n3n2)n[nH]1 [gandotinib]
Method in brief: as §1

[7] = compound: Cc1cc(SCc2sc(-c3ccc(C(F)(F)F)cc3)nc2C)ccc1OCC(=O)O
Method in brief: as §1

doramapimod = compound: Cc1ccc(-n2nc(C(C)(C)C)cc2NC(=O)Nc2ccc(OCCN3CCOCC3)c3ccccc23)cc1 [doramapimod]
Method in brief: as §1

tozasertib = compound: Cc1cc(Nc2cc(N3CCN(C)CC3)nc(Sc3ccc(NC(=O)C4CC4)cc3)n2)n[nH]1 [tozasertib]
Method in brief: as §1

ispinesib = compound: Cc1ccc(C(=O)N(CCCN)[C@@H](c2nc3cc(Cl)ccc3c(=O)n2Cc2ccccc2)C(C)C)cc1 [ispinesib]
Method in brief: as §1

Chain of UniProt Q7L099 (Q7L099 whole entry, looked up): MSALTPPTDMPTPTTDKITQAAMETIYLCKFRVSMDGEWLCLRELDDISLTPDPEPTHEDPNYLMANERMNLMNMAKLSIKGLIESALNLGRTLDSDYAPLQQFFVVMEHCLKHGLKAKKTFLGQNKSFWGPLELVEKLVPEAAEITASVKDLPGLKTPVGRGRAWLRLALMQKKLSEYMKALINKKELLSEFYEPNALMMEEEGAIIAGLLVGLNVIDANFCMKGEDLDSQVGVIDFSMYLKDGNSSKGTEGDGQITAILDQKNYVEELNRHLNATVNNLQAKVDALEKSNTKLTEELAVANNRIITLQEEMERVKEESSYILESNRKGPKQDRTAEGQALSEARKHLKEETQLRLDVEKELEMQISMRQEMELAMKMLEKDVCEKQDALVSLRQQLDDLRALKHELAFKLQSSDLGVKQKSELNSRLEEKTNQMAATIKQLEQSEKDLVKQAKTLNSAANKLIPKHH
Chain of UniProt O15027 (O15027 whole entry, looked up): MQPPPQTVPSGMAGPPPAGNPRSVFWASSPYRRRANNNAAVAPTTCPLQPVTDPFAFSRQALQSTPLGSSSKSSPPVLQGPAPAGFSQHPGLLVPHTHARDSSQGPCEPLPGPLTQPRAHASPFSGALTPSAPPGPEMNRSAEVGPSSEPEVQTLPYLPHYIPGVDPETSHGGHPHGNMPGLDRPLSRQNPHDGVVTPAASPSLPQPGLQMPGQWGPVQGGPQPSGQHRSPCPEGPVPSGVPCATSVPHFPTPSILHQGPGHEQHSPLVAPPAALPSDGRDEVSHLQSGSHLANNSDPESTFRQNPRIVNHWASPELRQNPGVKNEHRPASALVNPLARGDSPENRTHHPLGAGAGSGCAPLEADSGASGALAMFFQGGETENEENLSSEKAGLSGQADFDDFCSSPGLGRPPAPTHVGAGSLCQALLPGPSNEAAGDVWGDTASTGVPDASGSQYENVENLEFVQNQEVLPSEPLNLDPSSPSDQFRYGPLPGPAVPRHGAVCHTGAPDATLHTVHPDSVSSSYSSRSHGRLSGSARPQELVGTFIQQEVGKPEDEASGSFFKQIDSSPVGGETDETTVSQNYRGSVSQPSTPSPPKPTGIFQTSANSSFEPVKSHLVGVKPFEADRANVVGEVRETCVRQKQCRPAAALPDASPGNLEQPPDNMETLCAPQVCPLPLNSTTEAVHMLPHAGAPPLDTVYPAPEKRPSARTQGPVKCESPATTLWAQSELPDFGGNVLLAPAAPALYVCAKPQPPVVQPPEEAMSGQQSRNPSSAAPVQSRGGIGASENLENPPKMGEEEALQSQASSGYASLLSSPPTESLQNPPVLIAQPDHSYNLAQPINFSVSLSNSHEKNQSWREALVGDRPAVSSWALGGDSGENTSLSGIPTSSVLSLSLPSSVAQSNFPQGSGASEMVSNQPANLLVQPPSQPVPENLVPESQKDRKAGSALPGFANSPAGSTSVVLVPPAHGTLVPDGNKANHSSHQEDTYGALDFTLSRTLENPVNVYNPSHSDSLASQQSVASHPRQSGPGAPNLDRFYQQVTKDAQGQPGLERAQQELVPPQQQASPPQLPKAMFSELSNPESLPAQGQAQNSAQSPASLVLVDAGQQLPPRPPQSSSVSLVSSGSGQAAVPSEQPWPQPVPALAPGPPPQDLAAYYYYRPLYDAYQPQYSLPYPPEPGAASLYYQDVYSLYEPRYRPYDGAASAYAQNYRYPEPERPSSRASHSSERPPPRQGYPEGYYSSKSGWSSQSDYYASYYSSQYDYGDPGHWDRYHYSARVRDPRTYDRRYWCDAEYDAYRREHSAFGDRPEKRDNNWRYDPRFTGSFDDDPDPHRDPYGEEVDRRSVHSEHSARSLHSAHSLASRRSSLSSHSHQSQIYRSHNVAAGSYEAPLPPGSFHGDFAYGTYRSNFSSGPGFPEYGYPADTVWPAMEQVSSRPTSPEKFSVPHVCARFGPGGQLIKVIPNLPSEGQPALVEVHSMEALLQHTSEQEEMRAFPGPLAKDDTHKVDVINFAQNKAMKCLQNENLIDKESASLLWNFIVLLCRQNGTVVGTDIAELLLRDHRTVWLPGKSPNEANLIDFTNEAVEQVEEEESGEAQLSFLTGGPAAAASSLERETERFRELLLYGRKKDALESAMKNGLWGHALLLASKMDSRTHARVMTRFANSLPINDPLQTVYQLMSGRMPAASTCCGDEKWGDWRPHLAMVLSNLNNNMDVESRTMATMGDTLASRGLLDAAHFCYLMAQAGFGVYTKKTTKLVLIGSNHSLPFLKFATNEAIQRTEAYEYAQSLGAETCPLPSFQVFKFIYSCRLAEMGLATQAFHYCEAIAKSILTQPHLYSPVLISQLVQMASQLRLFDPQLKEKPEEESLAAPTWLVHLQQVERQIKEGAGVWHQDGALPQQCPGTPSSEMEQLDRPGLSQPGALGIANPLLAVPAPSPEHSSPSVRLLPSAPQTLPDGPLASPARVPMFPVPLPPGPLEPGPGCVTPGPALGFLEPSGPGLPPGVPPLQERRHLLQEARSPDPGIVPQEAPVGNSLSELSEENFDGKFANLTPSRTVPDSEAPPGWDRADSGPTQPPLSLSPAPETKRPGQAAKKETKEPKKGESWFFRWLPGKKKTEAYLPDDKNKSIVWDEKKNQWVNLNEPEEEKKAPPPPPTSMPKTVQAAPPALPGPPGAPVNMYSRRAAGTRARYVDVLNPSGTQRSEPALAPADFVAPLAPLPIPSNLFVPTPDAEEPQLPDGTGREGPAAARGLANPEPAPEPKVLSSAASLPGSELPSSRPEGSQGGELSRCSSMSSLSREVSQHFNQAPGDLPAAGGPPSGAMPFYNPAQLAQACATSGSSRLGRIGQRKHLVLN
Chain of UniProt Q14151 (Q14151 whole entry, looked up): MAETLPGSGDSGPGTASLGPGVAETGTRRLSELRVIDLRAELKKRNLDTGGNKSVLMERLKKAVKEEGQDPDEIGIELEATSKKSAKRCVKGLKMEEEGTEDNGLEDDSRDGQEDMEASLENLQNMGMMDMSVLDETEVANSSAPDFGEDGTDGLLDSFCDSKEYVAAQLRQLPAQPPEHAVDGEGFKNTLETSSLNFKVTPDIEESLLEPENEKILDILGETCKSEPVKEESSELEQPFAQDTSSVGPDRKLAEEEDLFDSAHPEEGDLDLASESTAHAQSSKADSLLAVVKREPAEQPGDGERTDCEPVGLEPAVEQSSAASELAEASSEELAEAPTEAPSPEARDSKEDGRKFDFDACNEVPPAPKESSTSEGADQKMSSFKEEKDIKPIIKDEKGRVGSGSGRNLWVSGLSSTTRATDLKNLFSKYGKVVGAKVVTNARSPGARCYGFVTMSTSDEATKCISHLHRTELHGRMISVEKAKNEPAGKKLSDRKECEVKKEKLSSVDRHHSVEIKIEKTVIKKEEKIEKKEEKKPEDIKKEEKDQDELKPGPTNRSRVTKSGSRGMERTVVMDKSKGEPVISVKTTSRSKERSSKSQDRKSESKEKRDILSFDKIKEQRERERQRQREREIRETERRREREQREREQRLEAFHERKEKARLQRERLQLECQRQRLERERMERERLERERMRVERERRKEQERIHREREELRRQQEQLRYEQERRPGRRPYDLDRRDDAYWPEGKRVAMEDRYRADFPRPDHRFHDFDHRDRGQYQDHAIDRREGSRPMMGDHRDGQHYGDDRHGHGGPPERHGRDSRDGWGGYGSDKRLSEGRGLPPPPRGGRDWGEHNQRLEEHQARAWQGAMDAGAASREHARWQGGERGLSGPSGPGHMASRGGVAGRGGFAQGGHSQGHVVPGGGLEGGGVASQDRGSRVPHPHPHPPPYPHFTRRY
Chain of UniProt Q8WZA2 (Q8WZA2 whole entry, looked up): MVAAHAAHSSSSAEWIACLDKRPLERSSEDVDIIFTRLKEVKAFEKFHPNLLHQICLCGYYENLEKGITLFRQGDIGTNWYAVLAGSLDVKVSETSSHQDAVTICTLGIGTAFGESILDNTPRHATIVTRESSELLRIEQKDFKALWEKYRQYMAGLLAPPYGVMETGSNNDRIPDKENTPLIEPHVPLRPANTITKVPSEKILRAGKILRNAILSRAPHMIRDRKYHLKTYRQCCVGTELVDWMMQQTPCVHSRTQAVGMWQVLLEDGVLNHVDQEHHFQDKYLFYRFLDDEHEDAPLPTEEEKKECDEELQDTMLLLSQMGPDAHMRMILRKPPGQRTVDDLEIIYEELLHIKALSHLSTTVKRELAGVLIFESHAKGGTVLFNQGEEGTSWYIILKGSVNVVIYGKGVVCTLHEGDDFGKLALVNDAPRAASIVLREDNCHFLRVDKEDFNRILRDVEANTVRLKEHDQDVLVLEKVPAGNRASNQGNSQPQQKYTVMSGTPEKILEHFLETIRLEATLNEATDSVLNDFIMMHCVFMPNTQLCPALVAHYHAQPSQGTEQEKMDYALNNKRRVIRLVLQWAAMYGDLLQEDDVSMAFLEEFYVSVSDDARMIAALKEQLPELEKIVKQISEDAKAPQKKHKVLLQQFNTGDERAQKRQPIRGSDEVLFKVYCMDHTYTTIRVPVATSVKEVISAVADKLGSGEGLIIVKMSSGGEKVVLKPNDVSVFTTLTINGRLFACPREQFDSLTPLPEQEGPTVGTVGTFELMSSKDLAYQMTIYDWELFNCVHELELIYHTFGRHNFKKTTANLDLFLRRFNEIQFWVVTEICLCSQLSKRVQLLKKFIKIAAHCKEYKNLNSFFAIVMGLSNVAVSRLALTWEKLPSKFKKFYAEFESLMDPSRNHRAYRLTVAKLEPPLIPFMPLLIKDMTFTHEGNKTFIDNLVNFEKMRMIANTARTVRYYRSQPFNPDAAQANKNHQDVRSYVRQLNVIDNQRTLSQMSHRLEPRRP
Chain of UniProt O95059 (O95059 whole entry, looked up): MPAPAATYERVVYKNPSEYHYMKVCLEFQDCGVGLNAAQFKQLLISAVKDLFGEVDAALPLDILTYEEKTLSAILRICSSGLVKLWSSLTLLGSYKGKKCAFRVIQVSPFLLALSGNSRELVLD
Chain of UniProt Q9BUV8 (Q9BUV8 whole entry, looked up): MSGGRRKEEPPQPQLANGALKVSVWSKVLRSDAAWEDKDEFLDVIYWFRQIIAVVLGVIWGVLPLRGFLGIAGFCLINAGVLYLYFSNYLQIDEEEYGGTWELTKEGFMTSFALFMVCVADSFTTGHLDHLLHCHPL

Target | log2 fold change [1] | log2 fold change (filanesib) | log2 fold change (zotarolimus) | log2 fold change (idasanutlin) | log2 fold change (alisertib) | log2 fold change [2] | log2 fold change (gefitinib) | log2 fold change [3] | log2 fold change (lapatinib) | log2 fold change (pictilisib) | log2 fold change [4] | log2 fold change (crizotinib) | log2 fold change [5] | log2 fold change [6] | log2 fold change (duvelisib) | log2 fold change (gandotinib) | log2 fold change [7] | log2 fold change (doramapimod) | log2 fold change (tozasertib) | log2 fold change (ispinesib)
SAP30 (UniProt O75446) | 0.089 | 0.044 | 0.047 | 0.024 | -0.015 | -0.059 | 0.003 | -0.095 | -0.035 | -0.068 | -0.087 | 0.012 | -0.047 | 0.098 | -0.09 | 0.162 | 0.124 | -0.088 | – | –
RBBP6 (UniProt Q7Z6E9) | 0.101 | 0.468 (active) | -0.052 | 0.089 | 0.044 | -0.099 | -0.02 | 0.146 | 0.101 | 0.016 | -0.117 | -0.158 | -0.036 | 0.072 | – | -0.066 | – | 0.012 | 0.03 | 0.168
RAB3GAP2 (UniProt Q9H2M9) | 0 | 0.049 | 0.101 | 0.01 | -0.056 | 0.009 | 0.017 | -0.103 | 0.038 | -0.027 | 0.019 | -0.064 | -0.024 | 0.213 | -0.046 | 0.003 | 0.119 | 0.046 | 0.048 | -0.097
RAB3IL1 (UniProt E9PK89) | 0.031 | -0.22 | 0.093 | -0.035 | – | 0.097 | -0.034 | – | 0.063 | -0.075 | 0.036 | -0.003 | 0.163 | -0.211 | – | 0.154 | – | -0.07 | -0.099 | 0.07
RPP14 (UniProt O95059) | -0.006 | 0.046 | 0.004 | -0.038 | -0.051 | -0.053 | -0.022 | 0.047 | 0.042 | -0.19 | -0.048 | -0.046 | 0.019 | -0.076 | -0.019 | -0.119 | -0.054 | 0.06 | 0.052 | 0.03
RABGAP1L isoform 5 (UniProt Q5R372) | 0.117 | 0.108 | -0.008 | 0.05 | -0.071 | 0.065 | -0.097 | 0.007 | -0.027 | – | 0.071 | 0.003 | 0.022 | 0.046 | 0.008 | – | -0.015 | -0.073 | -0.121 | –
SENP6 (UniProt Q9GZR1) | 0.029 | 0.115 | -0.077 | 0.088 | -0.016 | 0.016 | 0.028 | 0.039 | 0.066 | 0.076 | -0.016 | -0.015 | -0.134 | -0.002 | 0.024 | -0.056 | -0.046 | 0.006 | 0.02 | -0.046
RAPGEF4 (UniProt Q8WZA2) | 0.549 | 0.053 | -0.078 | 0.021 | -0.145 | – | – | 0.187 | – | – | 0.115 | 0.051 | 0.04 | -0.061 | 0.07 | – | -0.139 | 0.097 | -0.107 | –
RPS6KA3 (UniProt P51812) | -0.013 | 0 | 0.033 | -0.008 | – | -0.221 | -0.033 | 0.013 | 0.011 | -0.011 | 0.023 | -0.107 | 0.024 | -0.177 | 0.02 | -0.019 | 0.032 | -0.066 | 0.103 | -0.017
RAB5IF isoform 5 (UniProt Q9BUV8) | 0.429 (active) | -0.243 | -0.074 | -0.015 | -0.081 | -0.021 | 0.018 | 0.002 | 0.006 | 0.006 | -0.036 | -0.094 | 0.076 | -0.007 | 0.078 | 0.04 | -0.002 | 0.025 | -0.156 | 0.157
ROCK1 (UniProt Q13464) | 0.037 | -0.028 | 0.003 | -0.005 | 0.067 | 0.246 (active) | -0.012 | -0.005 | 0.012 | -0.012 | 0.016 | -0.017 | 0.042 | – | -0.019 | -0.025 | 0.027 | -0.025 | 0.015 | -0.069
RAF1 isoform 2 (UniProt P04049) | 0.035 | 0.085 | -0.024 | -0.102 | 0.139 | -0.246 | – | -0.067 | 0.051 | 0.207 | 0.023 | -0.305 | -0.135 | -0.092 | 0.068 | 0.131 | 0.035 | 0.133 | 0.093 | -0.145
SIK3 (UniProt H0Y4E8) | -0.015 | 0.085 | -0.073 | -0.065 | -0.018 | 0.077 | -0.026 | 0.466 | 0.036 | -0.007 | -0.144 | 0.084 | – | 0.027 | 0.035 | 0.118 | -0.056 | -0.058 | -0.106 | 0.185
SEC16A isoform 5 (UniProt O15027) | 0.079 | 0.037 | -0.01 | -0.021 | 0 | 0.007 | 0.046 | -0.148 | 0.017 | -0.003 | -0.032 | -0.231 | -0.113 | 0.143 | 0.004 | 0.087 | 0.118 | 0.023 | -0.014 | -0.119
RUFY3 isoform 3 (UniProt Q7L099) | -0.06 | 0.053 | 0.003 | -0.108 | 0.155 | 0.045 | 0.08 | -0.122 | -0.01 | 0.018 | 0.017 | 0.007 | – | -0.085 | -0.073 | -0.012 | 0.617 (active) | -0.057 | 0.002 | -0.048
SAFB2 (UniProt Q14151) | -0.044 | 0.409 (active) | 0.017 | 0.085 | -0.045 | -0.046 | 0 | -0.037 | 0.048 | -0.032 | -0.079 | -0.016 | -0.316 | 0.164 | -0.155 | 0.184 | 0.006 | 0.089 | -0.027 | -0.043
RBM6 (UniProt P78332) | 0.044 | -0.067 | 0.064 | 0.101 | -0.431 | -0.02 | -0.007 | 0.005 | 0.121 | -0.044 | 0 | 0.148 | – | 0.013 | -0.154 | -0.043 | -0.183 | 0.032 | -0.094 | –
